Data taken from PubChem BioAssay (Tox21).
Values without a mark were called inactive. Results filed as inconclusive are left out. A call without a number means that no potency is given here. Active and inactive are the calls of the source. Unless noted, calls follow the shape of the dose curve; as a rule, active = well fitted curve in the direction sought with a large enough effect in the repeat runs; inconclusive = weak or mixed curves; inactive = no such curve, though single readings can be large; an effect the other way counts as inactive or inconclusive.

Experiments:
[1] = qHTS assay for small molecule agonists of the p53 signaling pathway (AID 651631; calls by dose curve; also: nearly all actives have a fitted effect of over 15% in size)
Summary of the method: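 Agonist mode screen using a stably integrated beta-lactamase gene under p53 response elements in HCT-116 cells. Compound exposure lasts 16 h at 37 °C; fluorescence intensity is measured following 2 h FRET substrate loading.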

[2] = qHTS assay for small molecules that induce genotoxicity in human embryonic kidney cells expressing luciferase-tagged ATAD5 (AID 651632); also: nearly all actives have a fitted effect of over 15% in size
Summary of the method: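 HEK293T cells carrying a luciferase reporter tagged to ATAD5 were exposed to compound or DMSO vehicle for 16 hr at 37C, 5% CO2. Amplite was added, and after 30 min at room temperature luciferase activity was read as a marker of ATAD5 induction.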

[3] = qHTS assay for small molecule agonists of the p53 signaling pathway - cell viability (AID 651633; calls by dose curve;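 also: p53RE-bla HCT reporter cells with a stable beta-lactamase p53 reporter; series mostly up to about 83 µM; nearly all actives have a fitted effect of over 30% in size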)
Summary of the method: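 p53RE-bla cells, seeded at 4,000 per well and rested 5 h at 37 C/5% CO2, received compounds in DMSO for 16 h at 37 C. CellTiter-Glo was then added, and luminescence was read after 30 min at room temperature to gauge cytotoxicity.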

[4] = qHTS assay for small molecules that induce genotoxicity in human embryonic kidney cells expressing luciferase-tagged ATAD5 - cell viability (AID 651634; calls by dose curve; also: nearly all actives have a fitted effect of over 25% in size)
Summary of the method: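 HEK293T cells expressing luciferase-tagged ATAD5 were exposed to compound or DMSO for 15.5 hr at 37C, 5% CO2. Viability was then read as live-cell protease activity by CellTiter-Fluor fluorescence after 30 min at 37C.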

[5] = qHTS assay for small molecule disruptors of the mitochondrial membrane potential - cell viability (AID 720634; calls by dose curve;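 also: human HepG2 liver cancer cells; series mostly up to about 83 µM; nearly all actives have a fitted effect of over 20% in size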)
Summary of the method: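 HepG2 cells seeded overnight at 37 C, then exposed to compound or DMSO for 1 hr at 37 C, 5% CO2. m-MPI dye added, then CellTiter-Glo for 30 min at room temperature; viability read as ATP luminescence.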

[6] = qHTS assay to test for compound auto fluorescence at 590 nm (red) in HepG2 cells (AID 720674)
Summary of the method: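 Intrinsic compound fluorescence in the red window (Ex/Em 540/590 nm) is measured in attached HepG2 cells exposed for 1 hr, DMSO vehicle as baseline, benchmarked to Rose Bengal sodium.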

[7] = qHTS assay to test for compound auto fluorescence at 535 nm (green) in HepG2 cells (AID 720675)
[8] = qHTS assay to test for compound auto fluorescence at 460 nm (blue) in HEK293 cells (AID 720678)
Summary of the method: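 Cells were seeded and left to adhere for 4-5 hr at 37C. Compounds were then pin-transferred. After an overnight incubation at 37C under 5% CO2, intrinsic fluorescence at 405/460 nm was measured and referenced to triamterene.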

[9] = qHTS assay to test for compound auto fluorescence at 590 nm (red) in HEK293 cells (AID 720679)
Summary of the method: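 Each well held 2,000 HEK293 cells in medium containing 10% dialyzed FBS. Following 4-5 hr attachment at 37C, 23 nL test compound or DMSO was added; plates sat overnight, and red fluorescence (540/590nm) was recorded.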

[10] = qHTS assay to test for compound auto fluorescence at 535 nm (green) in HEK293 cells (AID 720680)
[11] = qHTS assay to test for compound auto fluorescence at 535 nm (green) in HEK293 cell free culture (AID 720682)
Summary of the method: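 No cells present: wells hold DMEM supplemented with 10% FBS, into which compound or vehicle is pinned. Green emission is then recorded (485 nm excitation, 535 nm emission) and scaled to fluorescein.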

[12] = qHTS assay to test for compound auto fluorescence at 590 nm (red) in HEK293 cell free culture (AID 720683)
Summary of the method: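 Tox21 10K library compounds were pinned into cell-free DMEM with 10% FBS and fluorescence was read at excitation 540 nm. Activity is expressed as Rose Bengal sodium equivalency.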

[13] = qHTS assay to test for compound auto fluorescence at 590 nm (red) in HepG2 cell free culture (AID 720684)
Summary of the method: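 Red fluorescence (540 nm excitation, 590 nm emission) was measured after compound transfer into cell-free MEM supplemented with 10% FBS. Values are equivalencies against Rose Bengal sodium.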

[14] = qHTS assay to test for compound auto fluorescence at 460 nm (blue) in HepG2 cell free culture (AID 720685)
Summary of the method: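 Compound (23 nL) or DMSO pinned into cell-free MEM with 10% FBS; blue fluorescence read at 405/460 nm excitation/emission, expressed as auto-fluorescence equivalency to triamterene.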

[15] = qHTS assay to test for compound auto fluorescence at 535 nm (green) in HepG2 cell free culture (AID 720686)
[16] = qHTS assay to test for compound auto fluorescence at 460 nm (blue) in HepG2 cells (AID 720687)
Summary of the method: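 Cells (2,000/well in MEM with 10% FBS) attached overnight at 37 C, then were exposed to compound or DMSO for 1 hr at 37 C, 5% CO2. Fluorescence read at Ex/Em 405/460 nm, expressed as triamterene-equivalent signal.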

[17] = biological target: Glucocorticoid receptor (Homo sapiens) (UniProt P04150); test: qHTS assay to identify small molecule agonists of the glucocorticoid receptor (GR) signaling pathway (AID 720691; active = well fitted activation curve with a large enough effect in the signal ratio in the repeat runs, not every such curve was filed as active; the % refers to the signal ratio)
Glucocorticoid receptor (Homo sapiens), sequence (P04150 whole entry, looked up): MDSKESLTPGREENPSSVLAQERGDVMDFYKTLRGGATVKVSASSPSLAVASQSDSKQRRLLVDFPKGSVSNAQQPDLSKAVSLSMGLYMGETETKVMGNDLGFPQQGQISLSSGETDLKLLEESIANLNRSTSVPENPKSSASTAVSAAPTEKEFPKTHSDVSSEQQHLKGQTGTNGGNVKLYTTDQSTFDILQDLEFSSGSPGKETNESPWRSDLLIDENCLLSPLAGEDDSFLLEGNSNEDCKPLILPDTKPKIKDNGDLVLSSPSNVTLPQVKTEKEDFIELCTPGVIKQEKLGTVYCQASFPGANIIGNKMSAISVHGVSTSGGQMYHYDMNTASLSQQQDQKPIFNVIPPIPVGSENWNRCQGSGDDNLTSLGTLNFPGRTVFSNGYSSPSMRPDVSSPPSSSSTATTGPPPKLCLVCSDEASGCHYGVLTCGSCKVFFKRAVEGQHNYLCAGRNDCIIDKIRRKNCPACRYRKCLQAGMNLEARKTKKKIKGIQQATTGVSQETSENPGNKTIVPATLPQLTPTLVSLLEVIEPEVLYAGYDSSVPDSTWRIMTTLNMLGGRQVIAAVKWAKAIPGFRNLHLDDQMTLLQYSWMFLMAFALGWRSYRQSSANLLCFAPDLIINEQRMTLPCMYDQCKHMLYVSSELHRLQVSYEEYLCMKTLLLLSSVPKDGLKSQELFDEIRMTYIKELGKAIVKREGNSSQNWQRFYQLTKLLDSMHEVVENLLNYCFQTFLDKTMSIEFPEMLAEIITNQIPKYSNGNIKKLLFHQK
Summary of the method: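 GR-bla HeLa cells (beta-lactamase reporter under glucocorticoid response element) were plated 4 h at 37 C/5% CO2, given compounds in DMSO, and incubated 18 h at 37 C. LiveBLAzer B/G FRET substrate was added for 2 h at room temperature, then fluorescence intensity read.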

[18] = biological target: Glucocorticoid receptor (Homo sapiens) (UniProt P04150); test: qHTS assay to identify small molecule antagonists of the glucocorticoid receptor (GR) signaling pathway (AID 720692; active = well fitted inhibition curve with a large enough effect in the signal ratio in the repeat runs, not every such curve was filed as active; the % refers to the signal ratio)
Summary of the method: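 GR-bla HeLa cells (beta-lactamase reporter under glucocorticoid response element) were pre-plated 4 h at 37 C, treated with compounds plus 5 nM dexamethasone (final) for 18 h, then read by LiveBLAzer B/G FRET fluorescence after 2 h.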

[19] = qHTS assay for identifying genotoxic compounds that show differential cytotoxicity against isogenic chicken DT40 cell lines with known DNA damage response pathways - wild type cell line (AID 743012); also: potency is read from the fitted curve at half-maximal effect; nearly all actives have a fitted effect of over 60% in size
Summary of the method: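 Parental DNA repair-proficient DT40 cells, 300 per well, were pre-incubated ~0.5 h at 37 C/5% CO2, pin-dosed with compounds in DMSO, then incubated 40 h. Viability was read as CellTiter-Glo luminescence after 30 min at room temperature.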

[20] = qHTS assay for identifying genotoxic compounds that show differential cytotoxicity against isogenic chicken DT40 cell lines with known DNA damage response pathways - Rev3 mutant cell line (AID 743014); also: potency is read from the fitted curve at half-maximal effect; nearly all actives have a fitted effect of over 55% in size
[21] = qHTS assay for identifying genotoxic compounds that show differential cytotoxicity against isogenic chicken DT40 cell lines with known DNA damage response pathways - Rad54/Ku70 mutant cell line (AID 743015); also: potency is read from the fitted curve at half-maximal effect; nearly all actives have a fitted effect of over 60% in size
[22] = qHTS assay to identify small molecule antagonists of the androgen receptor (AR) signaling pathway - cell viability counter screen (AID 743033; also: nearly all actives have a fitted effect of over 45% in size)
[23] = qHTS assay to identify small molecule antagonists of the androgen receptor (AR) signaling pathway using the MDA cell line - cell viability counter screen (AID 743041; also: nearly all actives have a fitted effect of over 45% in size)
Summary of the method: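 MDA-kb2 AR-luc human breast carcinoma cells (MMTV-luciferase, AR/GR responsive) were treated with compounds plus R1881 agonist for 16 h at 37 °C. Viability was read as CellTiter-Fluor fluorescence in the same wells as the reporter assay.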

[24] = system: thyroid hormone receptor (rat, GH3 cells); test: qHTS assay to identify small molecule agonists of the thyroid receptor (TR) signaling pathway (AID 743066; calls by dose curve)
[25] = biological target: Estrogen receptor (Homo sapiens) (UniProt P03372); test: qHTS assay to identify small molecule antagonists of the estrogen receptor alpha (ER-alpha) signaling pathway (AID 743069; active = well fitted curve in the direction sought with a large enough effect in the signal ratio in the repeat runs, not every such curve was filed as active; the % refers to the signal ratio)
Estrogen receptor (Homo sapiens), sequence (P03372 whole entry, looked up): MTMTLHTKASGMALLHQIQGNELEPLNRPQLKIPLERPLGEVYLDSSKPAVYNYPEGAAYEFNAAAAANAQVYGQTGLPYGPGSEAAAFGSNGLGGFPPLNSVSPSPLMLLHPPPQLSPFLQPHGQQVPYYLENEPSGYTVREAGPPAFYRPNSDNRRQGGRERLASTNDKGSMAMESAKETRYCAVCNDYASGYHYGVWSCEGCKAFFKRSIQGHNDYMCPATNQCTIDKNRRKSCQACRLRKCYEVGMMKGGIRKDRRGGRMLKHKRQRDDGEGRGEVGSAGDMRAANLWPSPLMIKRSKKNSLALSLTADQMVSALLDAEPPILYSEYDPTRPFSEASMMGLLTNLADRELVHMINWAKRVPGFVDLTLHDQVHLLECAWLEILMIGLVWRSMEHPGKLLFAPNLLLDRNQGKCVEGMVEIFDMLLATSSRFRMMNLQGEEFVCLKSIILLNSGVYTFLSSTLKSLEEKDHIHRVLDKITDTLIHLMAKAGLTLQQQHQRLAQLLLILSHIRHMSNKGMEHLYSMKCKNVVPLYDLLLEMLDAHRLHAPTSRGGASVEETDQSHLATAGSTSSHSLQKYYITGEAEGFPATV
Summary of the method: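 HEK293 cells stably carrying an ER-alpha-UAS-bla beta-lactamase reporter were pre-cultured overnight in 2% charcoal-stripped FBS medium. Test compounds in DMSO were added together with 17beta-estradiol for 18 hr at 37C. Read-out was fluorescence after 2 hr with LiveBLAzer B/G FRET substrate at room temperature.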

[26] = qHTS assay to identify small molecule antagonists of the estrogen receptor alpha (ER-alpha) signaling pathway - cell viability counter screen (AID 743074; calls by dose curve; also: nearly all actives have a fitted effect of over 45% in size)
[27] = biological target: Estrogen receptor (Homo sapiens) (UniProt P03372); test: qHTS assay to identify small molecule agonists of the estrogen receptor alpha (ER-alpha) signaling pathway (AID 743075; calls by dose curve)
[28] = biological target: Estrogen receptor (Homo sapiens) (UniProt P03372); test: qHTS assay to identify small molecule agonists of the estrogen receptor alpha (ER-alpha) signaling pathway using the BG1 cell line (AID 743079); also: potency is read from the fitted curve at half-maximal effect; nearly all actives have a fitted effect of over 20% in size
[29] = qHTS assay to identify small molecule antagonists of the estrogen receptor alpha (ER-alpha) signaling pathway using the BG1 cell line (AID 743080; calls by dose curve; also: series mostly up to about 70 µM; nearly all actives have a fitted effect of over 25% in size)
Summary of the method: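 Antagonist mode: compounds in DMSO were pinned onto BG1-Luc-4E2 cells alongside 17beta-estradiol agonist, incubated 21.5 h, and ERE-driven luciferase measured with ONE-Glo. Cytotoxicity was multiplexed using CellTiter-Fluor fluorescence.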

[30] = qHTS assay to identify small molecule antagonists of the estrogen receptor alpha (ER-alpha) signaling pathway using the BG1 cell line - cell viability counter screen (AID 743081);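 also: compound given together with 17beta-estradiol as the ER stimulus; series mostly up to about 70 µM; nearly all actives have a fitted effect of over 45% in size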
Aromatase (Homo sapiens) = Aromatase (Homo sapiens) (UniProt P11511); test: qHTS assay to identify aromatase inhibitors (AID 743083); also: series mostly up to about 70 µM; nearly all actives have a fitted effect of over 55% in size
Aromatase (Homo sapiens), sequence (P11511 whole entry, looked up): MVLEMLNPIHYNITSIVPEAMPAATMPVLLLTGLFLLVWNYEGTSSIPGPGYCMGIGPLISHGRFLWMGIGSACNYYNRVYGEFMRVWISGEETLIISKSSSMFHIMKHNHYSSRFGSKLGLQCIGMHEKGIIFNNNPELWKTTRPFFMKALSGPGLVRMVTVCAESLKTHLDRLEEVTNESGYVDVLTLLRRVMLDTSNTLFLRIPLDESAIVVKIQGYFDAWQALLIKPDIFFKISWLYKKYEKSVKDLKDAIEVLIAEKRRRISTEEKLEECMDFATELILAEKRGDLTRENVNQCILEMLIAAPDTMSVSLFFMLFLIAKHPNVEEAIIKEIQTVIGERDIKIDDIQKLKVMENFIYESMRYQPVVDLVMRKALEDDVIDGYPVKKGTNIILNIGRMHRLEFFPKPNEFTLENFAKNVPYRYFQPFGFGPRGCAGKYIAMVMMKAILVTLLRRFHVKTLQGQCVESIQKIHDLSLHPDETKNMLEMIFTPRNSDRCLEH

[31] = qHTS assay to identify aromatase inhibitors - cell viability counter screen (AID 743084);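 also: cells stimulated with testosterone during compound exposure; nearly all actives have a fitted effect of over 55% in size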
[32] = biological target: Aryl hydrocarbon receptor (Homo sapiens) (UniProt P35869); test: qHTS assay to identify small molecule that activate the aryl hydrocarbon receptor (AhR) signaling pathway (AID 743085);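 also: HG2L7.5c1 human HepG2 liver cells with stably integrated DRE-driven firefly reporter; series mostly up to about 70 µM; nearly all actives have a fitted effect of over 15% in size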
Aryl hydrocarbon receptor (Homo sapiens), sequence (P35869 whole entry, looked up): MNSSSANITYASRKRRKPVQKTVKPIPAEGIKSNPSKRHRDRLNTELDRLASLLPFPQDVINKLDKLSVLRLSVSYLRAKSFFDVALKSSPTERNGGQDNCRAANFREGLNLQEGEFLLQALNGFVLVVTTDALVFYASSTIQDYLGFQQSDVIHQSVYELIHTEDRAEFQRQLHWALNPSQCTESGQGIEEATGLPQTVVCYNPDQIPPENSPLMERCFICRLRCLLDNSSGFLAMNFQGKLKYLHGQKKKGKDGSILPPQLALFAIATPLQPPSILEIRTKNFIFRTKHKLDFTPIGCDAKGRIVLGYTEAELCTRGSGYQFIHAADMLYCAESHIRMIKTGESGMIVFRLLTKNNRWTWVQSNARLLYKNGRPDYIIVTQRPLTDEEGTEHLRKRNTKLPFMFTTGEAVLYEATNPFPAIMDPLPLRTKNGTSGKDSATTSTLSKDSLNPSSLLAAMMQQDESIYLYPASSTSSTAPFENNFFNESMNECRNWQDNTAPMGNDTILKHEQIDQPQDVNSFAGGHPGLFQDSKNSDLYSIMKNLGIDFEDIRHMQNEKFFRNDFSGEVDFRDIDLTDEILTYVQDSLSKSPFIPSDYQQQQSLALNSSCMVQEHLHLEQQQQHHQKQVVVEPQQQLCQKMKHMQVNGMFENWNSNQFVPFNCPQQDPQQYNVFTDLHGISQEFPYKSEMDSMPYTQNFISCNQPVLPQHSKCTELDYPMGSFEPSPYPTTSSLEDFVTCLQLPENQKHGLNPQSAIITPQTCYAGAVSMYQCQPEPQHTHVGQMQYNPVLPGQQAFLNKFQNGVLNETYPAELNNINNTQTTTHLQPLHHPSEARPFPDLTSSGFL
Summary of the method: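 Compounds were tested in HepG2 hepatocellular carcinoma cells harbouring a stably integrated luciferase gene under control of 20 DREs. Increased reporter signal after 24 h treatment at 37C was taken as AhR activation.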

[33] = qHTS assay to identify small molecule that activate the aryl hydrocarbon receptor (AhR) signaling pathway - cell viability counter screen (AID 743086)
Summary of the method: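 HepG2-AhR-luc (HG2L7.5c1) cells, 4000/well, were preincubated 5 h at 37C, exposed to compound in qHTS format for 24 hr at 37C, then given CellTiter-Fluor for 30 min; viability was read as fluorescence in the reporter wells.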

[34] = biological target: Peroxisome proliferator-activated receptor gamma (Homo sapiens) (UniProt P37231); test: qHTS assay to identify small molecule agonists of the peroxisome proliferator-activated receptor gamma (PPARg) signaling pathway (AID 743094; active = well fitted activation curve with a large enough effect in the signal ratio in the repeat runs, not every such curve was filed as active; the % refers to the signal ratio)
Peroxisome proliferator-activated receptor gamma (Homo sapiens), sequence (P37231 whole entry, looked up): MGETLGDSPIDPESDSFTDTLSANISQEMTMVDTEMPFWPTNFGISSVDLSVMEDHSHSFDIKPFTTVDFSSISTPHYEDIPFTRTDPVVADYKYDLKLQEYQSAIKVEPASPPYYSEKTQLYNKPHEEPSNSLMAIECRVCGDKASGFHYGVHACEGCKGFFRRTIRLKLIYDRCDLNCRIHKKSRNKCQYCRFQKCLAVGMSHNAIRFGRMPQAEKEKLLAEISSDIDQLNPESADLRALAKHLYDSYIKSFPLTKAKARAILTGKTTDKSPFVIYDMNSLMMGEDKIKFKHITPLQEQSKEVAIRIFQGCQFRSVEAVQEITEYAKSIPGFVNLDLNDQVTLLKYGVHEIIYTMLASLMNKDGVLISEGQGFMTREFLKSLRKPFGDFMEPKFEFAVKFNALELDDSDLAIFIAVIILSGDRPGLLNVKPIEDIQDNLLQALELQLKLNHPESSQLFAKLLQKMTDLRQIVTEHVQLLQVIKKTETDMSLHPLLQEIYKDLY
Summary of the method: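 GeneBLAzer PPARg UAS-bla HEK293H cells carrying a stably integrated beta-lactamase reporter were pre-incubated 5 h at 37C, then exposed to compounds in DMSO for 17 h at 37C; LiveBLAzer B/G FRET substrate was added for 1 h at room temperature and fluorescence read.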

[35] = qHTS assay to identify small molecule antagonists of the estrogen related receptor (ERR) signaling pathway - cell viability counter screen (AID 1224818);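 also: series mostly up to about 46 µM; viability measured after 17.5 h of compound exposure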
Summary of the method: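 ERR reporter cells plated 6 h at 37 C/5% CO2, then compounds in DMSO pin-transferred and incubated 17.5 h at 37 C. Viability read as CellTiter-Fluor fluorescence after 30 min at 37 C.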

[36] = qHTS assay to identify small molecule antagonists of the estrogen related receptor (ERR) signaling pathway (AID 1224819;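 also: luminescence from an ERR-driven luciferase reporter measured with One-Glo reagent; series mostly up to about 46 µM; nearly all actives have a fitted effect of over 50% in size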)
Summary of the method: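 ERR reporter cells were plated at 2,000 cells/well and left 6 h at 37 C/5% CO2 before pin-tool transfer of compounds in DMSO. After 18 h at 37 C, One-Glo was added and luminescence was read 30 min later at room temperature.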

[37] = system: estrogen-related receptor alpha (ERRalpha) with PGC-1alpha coactivator, human; test: qHTS assay to identify small molecule antagonists of the estrogen related receptor signaling pathway with the pleiotropic PPARgamma coactivator (PGC) (AID 1224821; calls by dose curve;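 also: series mostly up to about 46 µM; lower luminescence signal means antagonism of PGC/ERR signalling; nearly all actives have a fitted effect of over 50% in size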)
Summary of the method: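 Quantitative HTS for antagonism: PGC/ERR cells received compounds after 6 h attachment and were incubated 18 h at 37 C, with luminescence (One-Glo) as the endpoint.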

[38] = qHTS assay to identify small molecule antagonists of the estrogen related receptor signaling pathway with the pleiotropic PPARgamma coactivator (PGC) cell viability counter screen (AID 1224822; also: series mostly up to about 46 µM)
Summary of the method: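 PGC/ERR cells were seeded at 2,000 cells/well, rested 6 h at 37 C/5% CO2, then given compounds in DMSO by pin tool and incubated 17.5 h at 37 C. Viability came from CellTiter-Fluor fluorescence after 30 min.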

[39] = qHTS assay to identify small molecule agonists of the estrogen related receptor signaling pathway with the pleiotropic PPARgamma coactivator (PGC) (AID 1224823)
Summary of the method: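 Cell-based luciferase assay in the NTP-supplied PGC/ERR line, 2,000 cells/well; 18 h compound exposure at 37 C, luminescence after One-Glo.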

[40] = qHTS assay to identify small molecule phospholipidosis (PLD) inducers (AID 1259344; active = well fitted curve in the direction sought with a large enough effect; an effect the other way counts as inactive or inconclusive)
Summary of the method: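 HepG2 cells on collagen I, attached 4 h at 37 C, were co-treated with compound and LipidTOX Red dye for 24 h at 37 C, then fixed with paraformaldehyde plus Hoechst 33342 and imaged by high-content microscopy for phospholipid accumulation.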

[41] = biological target: Nuclear receptor subfamily 1 group I member 2 (Rattus norvegicus) (UniProt Q9R1A7); test: Rat pregnane X receptor (rPXR) activation by small molecules, qHTS assay (AID 1346983); conditions: rPXR luciferase reporter cells, One-Glo luminescence, 24 h; max activation: stronger effect = higher value; also: nearly all actives have a fitted effect of over 20% in size
Nuclear receptor subfamily 1 group I member 2 (Rattus norvegicus), sequence (Q9R1A7 whole entry, looked up): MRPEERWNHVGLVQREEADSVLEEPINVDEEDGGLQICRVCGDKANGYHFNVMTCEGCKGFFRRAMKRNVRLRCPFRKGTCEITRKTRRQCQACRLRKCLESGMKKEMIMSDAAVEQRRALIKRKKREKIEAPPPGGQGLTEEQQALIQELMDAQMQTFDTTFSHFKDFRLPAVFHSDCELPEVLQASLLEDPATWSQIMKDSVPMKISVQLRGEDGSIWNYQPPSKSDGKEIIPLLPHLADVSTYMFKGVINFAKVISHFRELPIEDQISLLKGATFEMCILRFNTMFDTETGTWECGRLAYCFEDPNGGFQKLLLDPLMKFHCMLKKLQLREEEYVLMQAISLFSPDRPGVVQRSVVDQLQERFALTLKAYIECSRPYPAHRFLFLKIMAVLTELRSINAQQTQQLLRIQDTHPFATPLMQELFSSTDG
Summary of the method: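 Cell-based rPXR luciferase reporter assay, 2,000 cells per well, rested 5hr at 37 C before compound addition in DMSO, then 24 hr at 37 C. One-Glo reagent was added and luminescence read after 30 min at room temperature.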

[42] = biological target: Nuclear receptor subfamily 1 group I member 2 (Homo sapiens) (UniProt O75469); test: CYP3A4 induction through human pregnane X receptor (PXR) by small molecules, qHTS assay (AID 1346984); also: nearly all actives have a fitted effect of over 40% in size
Summary of the method: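 DPX-2 cells (HepG2 co-transfected with PXR and CYP3A4 promoter-luciferase) treated with compounds 24 h at 37C; luciferin-IPA CYP3A4 substrate 3uM final added for 3 h, then One-Glo; luminescence read. qHTS format.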

CC(C)NC(C)Cc1ccc(I)cc1 (stereo not drawn)
Potency [1]: inactive | Potency [2]: inactive | Potency [3]: inactive | Potency [4]: inactive | Potency [5]: inactive | outcome [6]: inactive | Potency [7]: inactive | Potency [8]: inactive | outcome [9]: inactive | Potency [10]: inactive | Potency [11]: inactive | outcome [12]: inactive | outcome [13]: inactive | Potency [14]: inactive | Potency [15]: inactive | Potency [16]: inactive | Potency [17]: inactive | Potency [18]: inactive | Potency [19]: 26.6 µM (active) | Potency [20]: 1.68 µM (active) | Potency [21]: 13.3 µM (active) | Potency [22]: inactive | Potency [23]: inactive | Potency [24]: inactive | Potency [25]: inactive | Potency [26]: inactive | Potency [27]: inactive | Potency [28]: 21.1 µM (active) | Potency [29]: inactive | Potency [30]: inactive | Potency (Aromatase (Homo sapiens)): inactive | Potency [31]: inactive | Potency [32]: inactive | Potency [33]: inactive | Potency [34]: inactive | Potency [35]: inactive | Potency [36]: inactive | Potency [37]: inactive | Potency [38]: inactive | Potency [39]: inactive | Potency [40]: inactive | max activation [41]: -3.06% | Potency [42]: inactive
